PI5P4K alpha inh: qHTS for Inhibitors of phosphatidylinositol 5-phosphate 4-kinase (PI5P4K); Phosphatidylinositol 5-phosphate 4-kinase type-2 alpha (Homo sapiens), P48426; PI5P4Kalpha enzyme, ADP-Glo luminescence, 60 min; stronger effect = lower value; max response, %; hit rate 1.2% among 330,000; AID 652105, 2013; active means max response of -50% or lower; inconclusive means between -30% and -50%; inactive means -30% or higher; further: value at the top dose of about 77 µM
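Controls without substrate or without enzyme flank wells where PI5P4Kalpha converts substrate using 5 microM ATP (final). Incubation lasts 60 minutes at room temperature; ADP formed is read by ADP-Glo luminescence.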
BAZ2B inh: qHTS Assay for Inhibitors of BAZ2B | AlphaScreen BAZ2B-H3K14Ac peptide displacement | hit rate 4.4% among 360,000 | Bromodomain adjacent to zinc finger domain protein 2B (Homo sapiens), Q9UIF8 | AID 504333, 2011 | Potency, µM (top dose mostly 114 µM), hits mostly inhibitors; further: nearly all actives have a fitted effect of over 60% in size
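AlphaScreen displacement of biotin-H3(5-23)K14Ac peptide (50 nM final) from BAZ2B (50 nM final) in PBS pH 7.4, 0.01% Tween-20; complex preformed 30 min RT, then compounds (top 110 uM) 30 min RT, beads 20 min dark.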
G9a block: qHTS Assay for Inhibitors of Histone Lysine Methyltransferase G9a | hit rate 8.8% among 350,000 | Potency, µM (doses to about 102 µM), usual class: inhibitors | G9a H3K9 monomethylation, AlphaScreen, 2 h | Histone-lysine N-methyltransferase EHMT2 (Homo sapiens), Q96KQ7; further: nearly all actives have a fitted effect of over 75% in size
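Step 1: enzyme (final 20 nM) with compound, 15 min RT. Step 2: substrate peptide 500 nM and SAM 20 uM, 2 h RT. Step 3: anti-H3K9me1 antibody and AlphaScreen beads, 10 min, then plate read.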
JMJD2A Tudor inh: qHTS Assay for Inhibitors of JMJD2A-Tudor Domain | Lysine-specific demethylase 4A (Homo sapiens), O75164 | AlphaScreen JMJD2A-Tudor / H3K4me3 peptide binding | Potency, µM (top dose mostly 114 µM), actives largely listed as inhibitors | hit rate 4.4% among 390,000; further: nearly all actives have a fitted effect of over 50% in size
HP1b chromo inh: HTS for Inhibitors of HP1-beta Chromodomain Interactions with Methylated Histone Tails; hit rate 0.56% among 390,000; AlphaScreen HP1-beta / biotin-H3K9me3 peptide binding; Chromobox protein homolog 1 (Homo sapiens), P83916; AID 540317, 2011; Potency, µM (titrated, usually from 114 µM), hits mostly inhibitors; further: nearly all actives have a fitted effect of over 70% in size
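HP1-beta protein (50 nM final) preincubated 30 min at room temperature with biotinylated H3(1-18)K9me3 peptide (50 nM) in PBS pH 7.4, 0.01% Tween-20, then compound added for 30 min. AlphaScreen streptavidin donor/nickel chelate acceptor beads (10 ug/mL final), 30 min dark, luminescence read.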
L3MBTL1 block: qHTS Assay for the Inhibitors of L3MBTL1 | Lethal(3)malignant brain tumor-like protein 1 (Homo sapiens), Q9Y468 | AlphaScreen L3MBTL1–H3K9me1 peptide binding | Potency, µM (doses to about 57.1 µM), most hits filed as inhibitors | hit rate 0.66% among 230,000; further: nearly all actives have a fitted effect of over 60% in size
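AlphaScreen proximity signal between nickel-chelate acceptor and streptavidin donor beads (final 10 ug/mL) reports binding of 50 nM L3MBTL1 to 75 nM biotin-H3 K9me1 peptide; complex incubated with compounds 30 min at room temperature; cefsulodin titration as control.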
Hits are given with their value; n = inactive; u = inconclusive; x = no result shown; [ ] = another dose, or the depositor's remark. Shown are actives, neighbours in structure and some others; about 11% of the full set was active somewhere. Unless noted, the call rests on the fitted dose curve; in most records, active means well fitted inhibition curve with a large enough effect; inconclusive means small, poorly fitted or top-dose-only effect; inactive means no such curve, though single readings can be large or run the other way.

SMILES	PI5P4K alpha inh	BAZ2B inh	G9a block	JMJD2A Tudor inh	HP1b chromo inh	L3MBTL1 block
COc1ccccc1CCNC(=O)c1ccc2nc[nH]c2c1	n	50.1µM	n	n	n	x
Cc1ccc(C)c(CS(=O)(=O)c2cn(CC(=O)N(C(C)C)C(C)C)c3ccccc23)c1	x	n	n	n	n	x
Cc1ccc(-n2c3c(cc(-c4nc(-c5ccc(Cl)cc5)cs4)c2=O)C(=O)CC(C)(C)C3)cc1C	x	n	15.8µM	n	n	x
Nc1ccc2nn(-c3cc([N+](=O)[O-])ccc3O)nc2c1	n	n	40µM	n	n	n
O=C(CNC(=O)c1ccccc1)N[C@H](C(=O)Nc1cc(C(F)(F)F)ccc1Cl)c1ccccc1	x	x	x	n	x	x
CC1CCCN(C(C(=O)NC2CCCCC2)c2cc3c(cc2[N+](=O)[O-])OCO3)C1 (configuration not stated)	n	u	n	u	n	11µM
COc1cccc(NC(=O)CN2C(=O)c3cccc4cccc2c34)c1	x	n	n	n	n	x
Cc1nc2c(C(=O)NCc3ccccc3Cl)c[nH]n2c(=O)c1Cl	x	n	16µM	n	n	n
CC(C)(C)c1ccc(S(=O)(=O)NCc2ccc3c(c2)CCN3C(=O)c2ccccc2)cc1	x	n	n	n	n	x
Cc1ncoc1C(=O)N1CCCC(C(=O)c2cccc(C(F)(F)F)c2)C1 (configuration not stated)	n	n	n	n[11.4 µM]	n	n
C=CSc1sc(Cl)c(N2CCOCC2)c1[N+](=O)[O-]	n	14.1µM	n	50.1µM	50.1µM	n
Cc1ccc(C(C2C(=O)CC(C)(C)CC2=O)C2C(=O)CC(C)(C)CC2=O)s1	n	u	45µM	n	n	n
Cc1ccc(OCc2nc(-c3ccc(C(=O)N4CCN(c5cc(Cl)ccc5C)CC4)cc3)oc2C)cc1	x	n	n	n	n	x
CN(C)S(=O)(=O)c1cccc2c1C(=O)c1ccccc1C2=O	n	n	u	n	n	n
CC1=NN(c2ccccc2)C(=O)/C1=C/N(C)C	n	u	x	n	n	n
Cc1occc1C(=O)NNC(=O)Cc1ccccc1	x	n	0.199µM	n	n	n
CCN(CC)S(=O)(=O)c1cc(C(=O)O)c(Cl)cc1Cl	n	n	u	n	n	x
CCOC(=O)C1CCN(S(=O)(=O)c2ccc(OC)c(OC)c2)CC1	x	n	n	n	n	x
O=C1C=C(N(CCO)Cc2ccccc2)c2ccccc2C1=O	n	u	50.1µM	n	u	u
O=C(c1ccc(=O)oc1)N1CCOCC1	n	50.1µM	22.4µM	44.7µM	22.4µM	4.47µM
Cc1c(Cl)cccc1NC(=O)CSc1ncnc2c1sc1ccccc12	x	n	n	n	n	x
COc1ccc(N=C2S/C(=C\c3ccc(N4CCOCC4)o3)C(=O)N2CCc2c[nH]c3ccccc23)cc1	x	40µM	u	x	x	n
Cc1cc(C2C(C#N)=C(N)SC(N)=C2C#N)c(C)s1	-56	n	1.3µM	u	n	n[11.4 µM]
O=C(NN1C(=O)NC2(CCCCC2)C1=O)c1ccc(-c2ccc([N+](=O)[O-])cc2)o1	n	n	79.4µM	n	n	x
COc1cccc(-c2nc(SCc3cc(=O)c4ccc(C)c(C)c4[nH]3)n[nH]2)c1	x	n	n	n	n	x
SMILES	PI5P4K alpha inh	BAZ2B inh	G9a block	JMJD2A Tudor inh	HP1b chromo inh	L3MBTL1 block
COc1ccccc1N1C(=O)[C@@H]2[C@H](C1=O)[C@H](C(=O)c1ccc(OC(C)=O)cc1)N1N=CC=C[C@@H]21	n	n	5.01µM	n	n	n
COc1ccc(Nc2cc(C)nc3ccc(OC)cc23)cc1	n	n	x	n	n	n
Cc1ccc(-c2nn(-c3ccc(F)cc3)c3c2cnc2cc(F)c(F)cc23)cc1	x	x	n	n	n	x
CN(C)c1ccc(CNC(=O)CN2CCSc3ccc(S(=O)(=O)N(C)C)cc32)cc1	x	39.8µM	7.94µM	44.7µM	n	x
CCC1CN(C(=O)N2CCC(C(=O)NCCC3=CCCCC3)CC2)c2cc(C)ccc2O1 (configuration not stated)	x	n	u	n	n	x
CCCCCNCC(=O)Nc1cccc(C(=O)Nc2cccc(C(F)(F)F)c2)c1	n	u	x	5.01µM	u	n
Cc1c(C)n(C)c2ccc(C(=O)NCCc3ccco3)cc12	n	35µM	x	u	u	x
CCOC(=O)c1c(CSc2ccccc2)n(C)c2cc(Br)c(OC)c(O)c12	n	n	n	n	n	n
COc1cccc(Cn2c(=O)c(-c3ccc(Cl)cc3)nc3cncnc32)c1	x	x	n[0.501 µM]	x	x	x
Fc1ccc(CN2CCN(c3ncnc4scc(-c5ccc(F)cc5)c34)CC2)cc1	n	u	n	u	n	x
Cc1occc1C(=O)Nc1ccccc1C#N	n	n	x	n	n	x
CC(Oc1ccc(F)cc1)C(=O)Nc1nc(-c2ccc(F)cc2)ns1 (configuration not stated)	x	n	n	n	n	x
CN(C)c1ccc(Nc2ncnc3c2c(-c2ccccc2)cn3-c2cccc(Cl)c2)cc1	x	4.47µM	8.91µM	12.6µM	u	x
COc1ccc(/C=C/C(=O)c2cc(F)ccc2OC(=O)c2ccccc2)cc1OC	n	x	x	n	n	x
Oc1c(C(c2ccccc2Cl)N2CCCC2)ccc2cccnc12 (configuration not stated)	n	20µM	11µM	20µM	n	n
Oc1c(C(c2ccccc2F)N2CCCC2)sc2nc(-c3ccco3)nn12 (configuration not stated)	x	n	n	n	n	x
COc1ccc2c(C)cc(N3CCN(Cc4ccccc4)CC3)nc2c1	n	n	n[2.33 µM]	n	n	x
Cc1nc2ccccc2nc1SCC(=O)c1ccccc1	n	n	u	n	n	n
CCOc1cc(/C=C2\C(=O)N(CCC#N)N=C2C)ccc1OCC(N)=O	n	n	71µM	n	n	n
CCc1ccccc1NC(=O)Cn1c(=O)n(Cc2ccccc2)c(=O)c2c(C)c(C(=O)N(C)C)sc21	x	n	n	n	n	x
COC(=O)c1ccc(CN2CCN(CC(C)C)C(CCO)C2)cc1 (configuration not stated)	n	n	x	n	n	n
Cc1ccccc1-n1sc2cc(F)ccc2c1=O	-88.1	4.47µM	n	4.47µM	15.8µM	x
